Gal4-VP16 FLuc: Gal4-VP16 reporter inhibition counter-screen | Drosophila S2 Gal4-VP16 UAS-luciferase, luminescence, 20 h | Potency, µM (highest dose often 53.6 µM), for inactives: at the top dose activity, negative = inhibition, most hits filed as inhibitors | actives 3.5% (n = 310,000) | AID 2546;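 also: Gal4-VP16 expression switched on by copper sulfate through the metallothionein promoter; potency is read from the fitted curve at half-maximal effect; % is scaled to controls: 0 for no effect and ±100 for the full control effect; nearly all actives have a fitted effect of over 50% in size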
RORg inh: inhibitors of mouse ROR gamma transcriptional activity. Potency, µM (top dose mostly 53.6 µM), without a hit: at the highest dose activity change, negative = inhibition, hits mostly inhibitors. actives 5.4% (n = 310,000). Drosophila S2 Gal4-RORgamma UAS-luciferase reporter, 20 h; also: potency is read from the fitted curve at half-maximal effect; % is scaled to controls: 0 for no effect and ±100 for the full control effect; nearly all actives have a fitted effect of over 60% in size
Target sequence (P51450 whole entry, looked up, the tested form may be a part): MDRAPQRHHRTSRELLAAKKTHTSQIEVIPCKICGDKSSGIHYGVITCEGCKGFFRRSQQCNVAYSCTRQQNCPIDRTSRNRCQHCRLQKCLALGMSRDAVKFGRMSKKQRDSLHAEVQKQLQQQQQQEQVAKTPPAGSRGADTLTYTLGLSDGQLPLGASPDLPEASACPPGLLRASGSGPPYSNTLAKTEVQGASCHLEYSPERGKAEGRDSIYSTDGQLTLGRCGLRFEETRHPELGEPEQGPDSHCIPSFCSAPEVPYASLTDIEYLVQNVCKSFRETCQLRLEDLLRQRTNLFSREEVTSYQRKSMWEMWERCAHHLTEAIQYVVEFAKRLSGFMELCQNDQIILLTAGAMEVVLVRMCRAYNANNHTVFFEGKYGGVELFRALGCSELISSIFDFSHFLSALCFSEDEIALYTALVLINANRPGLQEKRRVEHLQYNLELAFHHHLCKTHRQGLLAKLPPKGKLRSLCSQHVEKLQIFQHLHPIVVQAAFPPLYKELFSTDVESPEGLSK
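Stable Schneider cell line, Gal4 DNA-binding domain fused to ROR gamma, UAS-luciferase. Cmpd 1 hr RT → CuSO4 700 uM final → 20 hr RT → luciferase reagent 10 min → luminescence.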
SW480 rerep: DNA re-replication induction in SW480 cells | Potency, µM (top dose mostly 46.1 µM), for inactives: at the top dose re-replication activation, actives largely listed as activators | AID 624297 | actives 1.8% (n = 340,000) | SW480 DNA re-replication, Hoechst DNA content imaging, 48 h; also: potency is read from the fitted curve at half-maximal effect; % of control where 0% means no effect; nearly all actives have a fitted effect of over 55% in size
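Per well, 250 cells were exposed to pinned compound for 48 hr. Nuclear DNA was visualised with Hoechst (40 min, 37 C) and total object intensity recorded by fluorescence scanning.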
Giardia kill: kills Giardia lamblia; AID 540267; Giardia lamblia trophozoite viability; actives 0.15% (n = 340,000); activity change, % at 7.66 µM, hits read low; in the data active = activity change below about -80%; inconclusive = between about -30% and that limit;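 also: parasites exposed to compound for two days anaerobically before the ATP read; % is scaled to controls: 0 for no effect and ±100 for the full control effect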
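Trophozoite viability was measured as ATP-dependent luminescence, read 15-30 min after reagent addition. Before that, parasites at 100 cells/well were exposed to compounds for 48 h, anaerobically, at 37 deg C.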
BCR signal inh: blocks chronic active B-cell receptor signaling | ABC-DLBCL IkBa-CBG/CBR reporter, luminescence ratio, 4 h | AID 493014 | Potency, µM (series often up to 46.1 µM), for inactives: top-dose activity change, negative = inhibition, actives largely listed as inhibitors | actives 0.05% (n = 340,000); active = well fitted inhibition curve with a large enough effect in the signal ratio, with a control signal flat, not every such curve was filed as active; inconclusive = small, poorly fitted or top-dose-only effect, or effect the other way, or a change in a side signal; the % refers to the signal ratio;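 also: potency is read from the fitted curve at half-maximal effect; plate controls were basal doxycycline-induced cells for no effect and cells given 10 µM MG132 for full effect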
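TMD8 human ABC-DLBCL cells with doxycycline-inducible IκBα–green luciferase fusion and unfused red luciferase, in 0.5% FBS medium; compounds up to 46 uM, 4 h at 37C. Green/red luminescence ratio, filter-overlap corrected, fitted to concentration-response curves.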
MCF10A rereplic: induces DNA re-replication in MCF 10a normal breast cells; actives 2.9% (n = 350,000); Potency, µM (top dose mostly 46.1 µM), for inactives: top-dose activity, positive = re-replication, hits mostly activators; MCF 10A DNA re-replication, Hoechst nuclear intensity, 48 h; also: potency is read from the fitted curve at half-maximal effect; % of control where 0% means no effect; nearly all actives have a fitted effect of over 50% in size
* hit, by the source's call; u = inconclusive; x = no result given; [ ] = dose if it differs, or a comment. This is a sample that favours compounds with a hit; in the whole collection about 8.3% have one here. Unless noted, calls follow the shape of the dose curve; as a rule, active = well fitted curve in the direction sought with a large enough effect; inconclusive = small, poorly fitted or top-dose-only effect, or another doubt; inactive = no such curve, though single readings can be large; an effect the other way counts as inactive or inconclusive.

SMILES	Gal4-VP16 FLuc	RORg inh	SW480 rerep	Giardia kill	BCR signal inh	MCF10A rereplic
Cc1cc(/C=C2\SC(=S)NC2=O)c(C)n1-c1ccc(O)cc1	-21.1%	20.7%	3.6%	-18.5	u	u
CC1=NN(C(=O)c2ccc(Br)cc2)C(O)(C(F)(F)OC(F)(F)F)C1 (centres undefined)	17.8µM*	11.2µM*	-2.7%	-24.4	-2.9%	u
COCCCNC(=S)N/N=C/c1ccc(O)cc1	-11.1%	12.6µM*	13.8%	-5.9	-7.4%	-0.8%
O=S(=O)(Nc1cccc2cccnc12)c1cccs1	x	x	x	-13.4	x	x
COc1ccc(-c2ccnc(-c3ccc(OCCCF)cc3)n2)cc1	2.7%	-15.0%	u	-8.2	1.1%	14.6µM*
NC(=O)C(c1ccc(Cl)cc1)c1ccc(Sc2ccc(Cl)cc2)nn1 (centres undefined)	14.1µM*	u	-3.9%	-7.4	u	-3.8%
CNC(=S)N/N=C/c1cn(Cc2ccc(F)cc2)c2ccccc12	1.12µM*	0.891µM*	-0.1%	-9.3	-6.6%	u
CCN(CCCNC(=O)c1ccc(Sc2ccc(Cl)cc2)c(NC(C)=O)c1)c1ccccc1	x	x	x	x	0.4%	x
COC(=O)C1=C(C)OC(N)=C(C#N)C1c1cccnc1 (centres undefined)	-5.0%	-4.7%	0.7%	2.6	-22.4%	-1.1%
O=C1N=C2SCCN2C(=O)C1Cc1ccc(Cl)cc1 (centres undefined)	4.3%	7.7%	-2.1%	x	x	11.5%
CS(=O)c1ccccc1O (centres undefined)	-4.3%	11.2µM*	-6.4%	-10.4	-4.1%	4.3%
C=C1C(=O)O[C@@H]2[C@H]3O[C@]3(C)CCC=C(C)CC[C@@H]12	u	7.08µM*	x	x	x	x
COc1ccc(/C=C2\SC(=O)N(CC(=O)Nc3cccc(C)c3)C2=O)cc1O	17.8µM*	u	u	4.1	-1.5%	20.6µM*
O=C(NC(=O)N1CCN(c2cccc(Cl)c2)CC1)c1ccc(Cl)cc1	u	15.8µM*	-0.3%	-1.2	u	5.17µM*
CCc1nnc(N/N=C/c2cc(Br)c(O)cc2O)n1N	11.2µM*	10µM*	25.8%	-17.3	u	2.9%
CCNC(=O)c1c(NC(=O)c2cc(-c3cc(C)cc(C)c3O)n[nH]2)sc2c1CCCC2	x	x	-4.2%	-26.1	x	6.51µM*
N=c1c(C(=O)NCCN2CCOCC2)cc2c(=O)n3ccccc3nc2n1Cc1ccc(F)cc1	-18.0%	10.3%	2.06µM*	13.8	-3.1%	1.3µM*
CCCCN(C(=O)c1ccc(-c2ccc([N+](=O)[O-])cc2)o1)c1c(N)n(CCCC)c(=O)[nH]c1=O	x	x	25.5%	-2.7	-7.2%	9.3%
Cc1cccc(CSc2nnc(CCNC(=O)OC(C)(C)C)o2)c1	22.1%	39.1%	-49.4%	-0.9	-16.3%	-1.2%
Cc1ccc(C(=O)NCC(=O)N/N=C/c2cccs2)cc1[N+](=O)[O-]	1.2%	-32.1%	-22.0%	4.7	3.6%	-0.3%
Cn1c(CCC(=O)OCC(=O)NCc2ccc3c(c2)OCO3)nc(=O)c2ccccc21	2.6%	19.2%	9.0%	-12.7	-11.2%	u
CN=c1scc(C)n1/N=C/c1cc(Br)c(O)c(OC)c1	-4.7%	12.4%	-4.0%	-13.7	-22.1%	11.3%
CCN(CC)CCn1c2c(c(SCC(=O)Nc3cccc4ccccc34)nc1=O)CCC2	x	x	52.0%	-10.5	-5.8%	-0.7%
O=C(NC(=O)N1CCN(c2cccc(Cl)c2)CC1)c1ccccc1	-0.7%[0.365 µM]	1.2%	22.6%	4.2	-0.7%	u
CCc1nnc(NS(=O)(=O)c2ccc(NC(=S)NC(=O)c3ccc(OC)c(OC)c3)cc2)s1	-5.1%	-20.0%[10 µM]	18.4µM*	-2.6	6.6%	u
SMILES	Gal4-VP16 FLuc	RORg inh	SW480 rerep	Giardia kill	BCR signal inh	MCF10A rereplic
Cn1ccc(CC(=O)N2CCC(N3CCC(C(=O)N4CCCC4)CC3)CC2)c1	-13.0%	40.2%	-4.5%	5.2	2.9%	u
CC1(c2ccccc2)ON(c2ccccc2C(F)(F)F)C1=O (centres undefined)	x	x	x	x	0.0%	x
O=C(N/N=C/c1cn(-c2ccccc2)nc1-c1ccc2c(c1)OCCO2)c1ccncc1	5.01µM*	2.24µM*	u	-24.2	u	17.6%
Cc1ccc(NS(=O)(=O)c2cccc(C(=O)NCCCN3CCCC3=O)c2)cc1	x	x	-6.4%	-4.4	6.3%	5.2%
CCOC(=O)CSc1nc2ccc(N3CCOCC3)cc2c(=O)n1Cc1ccccc1	u	12.6µM*	-10.2%	5.4	-9.8%	u
CC(C)(C)OC(=O)CNC(=O)c1[nH]cnc1C(=O)N[C@@H](Cc1ccccc1)C(=O)OC(C)(C)C	12.6µM*	u	3.0%	-18.8	0.8%	-10.5%
O=C(NC(=S)Nc1ccccc1N1CCOCC1)c1sc2ccccc2c1Cl	1.6%	u	6.4%	-9.8	-5.8%	u
CN(C)c1ccc(/C=C/c2ccc3ccccc3n2)cc1	2.82µM*	3.98µM*	23.1µM*	u	u	5.17µM*
CCn1c(=O)c(C(=O)NNC(=O)c2cccc(Cl)c2)c(O)c2ccccc21	u	u	u	14.7	u	23.1µM*
Cc1ccc(C(=O)Nc2nc(-c3cc(Cl)sc3Cl)cs2)cc1	15.3%	2.9%	-0.2%	-27.3	15.8%	25.9µM*
CCn1c(CCCOc2ccc(Cl)cc2Cl)n[nH]c1=S	3.16µM*	2.82µM*	-3.6%[1.84 µM]	5.8	u	6.6%
C[C@@H]1C=CCC(=O)OC[C@H](C)C(=O)OC[C@H]2O[C@H]1C=C[C@@H]2O	-1.3%[10 µM]	3.7%[10 µM]	x	x	x	x
CCOC(=O)N1CCN(C(=O)COC(=O)CNC(=O)c2ccc(Cl)cc2Cl)CC1	x	x	-8.7%	-9.3	6.7%	0.2%
Cc1cc(C)nc(-n2nc(C)c(Oc3ccccc3O)c2C)n1	u	10µM*	1.9%	-8.2	-0.7%	-6.2%
CCN(CC)C(=O)c1[nH]cnc1C(=O)N[C@@H](CC(C)C)C(=O)OC(C)(C)C	u	u	-2.2%	-15.5	11.1%	-0.3%
CCc1ccc(-n2nc3cc(C)c(N)cc3n2)cc1	u	-18.7%	u	-10.8	2.4%	u
Cn1cc(CNCc2ccc(-n3cccn3)cc2)c(-c2ccccc2F)n1	11.2µM*	u	4.5%	20.0	-6.9%	4.5%
COc1cc(CNCCc2ccccc2F)ccc1OCC(=O)N1CCCCC1	-11.2%	0.4%	0.5%	-9.5	1.8%	-3.7%
